# Laboratory results published in ChEMBL document CHEMBL3988442, “University of Dundee, Small-Polar-MMV Screening Library” (2021).
# For part of these data: Entries with a potency or affinity are not part of this list.
# Columns and labels:
# Parameters in all cases: scale not given: direction of the effect not stated beside the values
# [1] = target: Protein translocase subunit SecA (Escherichia coli (strain K12)) (UniProt P10408); assay: Assay to Identify E. coli SecA ATPase Inhibitors; format: functional; settings: 30 µM
# Sequence of Protein translocase subunit SecA (Escherichia coli (strain K12)) (P10408 whole entry): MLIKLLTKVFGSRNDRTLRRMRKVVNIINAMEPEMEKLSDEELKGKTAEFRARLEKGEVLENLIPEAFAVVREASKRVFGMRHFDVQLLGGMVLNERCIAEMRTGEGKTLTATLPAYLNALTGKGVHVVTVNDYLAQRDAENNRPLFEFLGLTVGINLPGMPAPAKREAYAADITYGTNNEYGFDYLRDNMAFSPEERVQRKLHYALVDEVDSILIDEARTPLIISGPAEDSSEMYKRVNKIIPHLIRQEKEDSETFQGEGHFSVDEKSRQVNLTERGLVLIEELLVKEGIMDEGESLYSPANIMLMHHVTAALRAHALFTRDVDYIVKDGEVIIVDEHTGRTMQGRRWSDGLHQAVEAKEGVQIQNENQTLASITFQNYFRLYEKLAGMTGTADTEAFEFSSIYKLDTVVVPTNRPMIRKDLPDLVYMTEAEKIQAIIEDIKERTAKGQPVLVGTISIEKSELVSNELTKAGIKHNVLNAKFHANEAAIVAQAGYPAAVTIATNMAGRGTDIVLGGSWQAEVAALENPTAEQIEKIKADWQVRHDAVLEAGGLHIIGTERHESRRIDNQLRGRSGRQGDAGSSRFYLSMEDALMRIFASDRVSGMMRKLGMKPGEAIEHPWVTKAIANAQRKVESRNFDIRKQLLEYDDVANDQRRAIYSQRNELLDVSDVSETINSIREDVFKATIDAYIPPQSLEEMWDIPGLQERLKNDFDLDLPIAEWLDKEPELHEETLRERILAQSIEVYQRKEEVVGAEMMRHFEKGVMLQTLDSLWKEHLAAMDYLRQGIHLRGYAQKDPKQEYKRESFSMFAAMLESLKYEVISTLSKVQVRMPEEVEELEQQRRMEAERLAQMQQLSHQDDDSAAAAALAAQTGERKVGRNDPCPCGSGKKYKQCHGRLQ
# [2] = target: T1, Ubiquitin-activating enzyme e1, putative (Leishmania donovani (strain BPK282A1)) (UniProt E9BSI1); assay: Leishmania donovani Ubiquitin Activating Enzyme (LdE1); format: functional; settings: 30 µM
# T1 sequence (whole entry): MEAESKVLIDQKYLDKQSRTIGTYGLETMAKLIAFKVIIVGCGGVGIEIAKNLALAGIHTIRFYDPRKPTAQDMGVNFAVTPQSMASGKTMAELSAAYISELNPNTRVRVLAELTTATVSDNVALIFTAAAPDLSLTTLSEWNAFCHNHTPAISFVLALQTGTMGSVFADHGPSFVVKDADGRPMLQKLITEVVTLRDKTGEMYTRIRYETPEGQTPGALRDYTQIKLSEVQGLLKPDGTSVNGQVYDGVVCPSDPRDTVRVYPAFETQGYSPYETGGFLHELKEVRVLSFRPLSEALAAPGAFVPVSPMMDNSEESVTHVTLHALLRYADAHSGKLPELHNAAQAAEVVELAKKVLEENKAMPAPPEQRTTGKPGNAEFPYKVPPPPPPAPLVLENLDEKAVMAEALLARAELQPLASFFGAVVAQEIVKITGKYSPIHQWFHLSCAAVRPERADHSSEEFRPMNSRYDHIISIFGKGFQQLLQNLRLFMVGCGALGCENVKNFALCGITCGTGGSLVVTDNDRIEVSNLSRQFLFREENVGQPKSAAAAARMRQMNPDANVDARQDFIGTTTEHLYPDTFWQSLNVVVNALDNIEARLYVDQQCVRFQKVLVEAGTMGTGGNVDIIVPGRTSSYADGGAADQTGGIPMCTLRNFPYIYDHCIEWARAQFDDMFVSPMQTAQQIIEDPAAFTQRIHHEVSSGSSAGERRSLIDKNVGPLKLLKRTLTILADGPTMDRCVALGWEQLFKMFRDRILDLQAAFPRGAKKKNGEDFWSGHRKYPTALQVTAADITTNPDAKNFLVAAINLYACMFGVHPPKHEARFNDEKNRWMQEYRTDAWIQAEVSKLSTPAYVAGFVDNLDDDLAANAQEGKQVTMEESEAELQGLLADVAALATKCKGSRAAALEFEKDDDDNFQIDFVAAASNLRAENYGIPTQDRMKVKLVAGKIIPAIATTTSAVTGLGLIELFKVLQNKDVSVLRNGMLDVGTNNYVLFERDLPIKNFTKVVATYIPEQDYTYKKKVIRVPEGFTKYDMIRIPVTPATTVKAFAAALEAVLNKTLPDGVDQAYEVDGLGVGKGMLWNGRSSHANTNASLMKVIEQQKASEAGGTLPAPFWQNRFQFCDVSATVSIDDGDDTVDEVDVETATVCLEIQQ
# [3] = target: AMP-activated protein kinase, AMPK (Homo sapiens) (UniProt P54646+O43741+P54619+Q9UGJ0+Q9Y478+Q13131+Q9UGI9); assay: AMP-dependent Kinase enzyme assay. An in vitro enzyme assay that detects ADP turnover that is directly proportional to AMPK activity. This uses naive AMPK that is activated during the assay with MK-8722; format: functional; settings: 30 µM
# [4] = target: Sialic acid-binding Ig-like lectin 9 (Homo sapiens) (UniProt Q9Y336); assay: Hs-Siglec9 ALPHAscreen SOP 20170721; settings: 10 µM
# Sequence of Sialic acid-binding Ig-like lectin 9 (Homo sapiens) (Q9Y336 whole entry): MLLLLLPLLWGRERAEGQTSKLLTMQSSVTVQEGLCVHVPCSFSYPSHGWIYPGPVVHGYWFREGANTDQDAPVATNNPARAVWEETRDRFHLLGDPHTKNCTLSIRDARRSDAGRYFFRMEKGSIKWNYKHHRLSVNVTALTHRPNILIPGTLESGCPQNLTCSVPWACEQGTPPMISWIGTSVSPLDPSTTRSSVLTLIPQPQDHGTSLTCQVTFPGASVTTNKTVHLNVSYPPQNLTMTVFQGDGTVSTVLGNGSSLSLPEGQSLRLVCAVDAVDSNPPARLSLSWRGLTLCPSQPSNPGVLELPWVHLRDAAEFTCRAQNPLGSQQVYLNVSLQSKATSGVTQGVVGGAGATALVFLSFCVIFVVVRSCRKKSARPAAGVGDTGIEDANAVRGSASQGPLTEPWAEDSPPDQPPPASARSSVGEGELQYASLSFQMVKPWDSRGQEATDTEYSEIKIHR
# Trypanosoma cruzi = assay: Trypanosoma cruzi phosphomannomutase and mannose-1-phosphate guanylyltransferase assay; format: functional; settings: 10 µM
# [5] = target: T2, Arginase-2, mitochondrial (Homo sapiens) (UniProt P78540); assay: in vitro enzyme assay to detect the production of urea directly proportional to the activity of Arginase II; format: functional; settings: 33.3 µM; note: in the data most compounds retested in dose-response had high values
# T2 sequence (whole entry): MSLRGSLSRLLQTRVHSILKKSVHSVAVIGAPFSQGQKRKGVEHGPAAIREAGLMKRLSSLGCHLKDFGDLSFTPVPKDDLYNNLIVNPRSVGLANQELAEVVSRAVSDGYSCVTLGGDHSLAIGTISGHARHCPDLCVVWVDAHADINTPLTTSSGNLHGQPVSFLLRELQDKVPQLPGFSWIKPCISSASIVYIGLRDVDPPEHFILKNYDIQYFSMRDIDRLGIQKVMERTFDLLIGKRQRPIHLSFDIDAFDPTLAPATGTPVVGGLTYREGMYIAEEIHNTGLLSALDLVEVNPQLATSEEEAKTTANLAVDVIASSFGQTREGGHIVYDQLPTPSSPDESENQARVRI
# [6] = target: T3, Proteasome subunit beta (Trypanosoma cruzi) (UniProt O96673); assay: Trypanosoma cruzi proteasome chymotrypsin-like activity (TcProtChymo) assay.; note: in the data most compounds retested in dose-response had high values; format: functional; settings: 9.37 µM
# T3 sequence (whole entry): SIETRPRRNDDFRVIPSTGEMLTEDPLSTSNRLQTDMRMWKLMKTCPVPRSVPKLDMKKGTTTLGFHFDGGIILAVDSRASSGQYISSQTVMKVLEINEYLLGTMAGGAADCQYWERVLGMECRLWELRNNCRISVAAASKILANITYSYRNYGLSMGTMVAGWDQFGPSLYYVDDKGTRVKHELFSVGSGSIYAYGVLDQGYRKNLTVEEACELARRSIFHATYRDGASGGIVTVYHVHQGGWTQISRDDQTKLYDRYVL
# Homo sapiens = organism: Homo sapiens; assay: To identify inhibition of the IFN signalling (Jak-Stat) pathway via expression of an eGFP reporter gene under the control of an IFN-stimulated response element (ISRE) containing MxA promoter.; format: functional; settings: 30 µM
# [7] = target: T4, Tyrosyl-tRNA synthetase, putative (Trypanosoma cruzi (strain CL Brener)) (UniProt Q4DSP6); assay: Trypanosoma cruzi tyrosyl tRNA synthetase (TcYRS) _High Tyrosine SOP; format: functional; settings: 30 µM; note: in the data most compounds retested in dose-response had high values
# T4 sequence (whole entry): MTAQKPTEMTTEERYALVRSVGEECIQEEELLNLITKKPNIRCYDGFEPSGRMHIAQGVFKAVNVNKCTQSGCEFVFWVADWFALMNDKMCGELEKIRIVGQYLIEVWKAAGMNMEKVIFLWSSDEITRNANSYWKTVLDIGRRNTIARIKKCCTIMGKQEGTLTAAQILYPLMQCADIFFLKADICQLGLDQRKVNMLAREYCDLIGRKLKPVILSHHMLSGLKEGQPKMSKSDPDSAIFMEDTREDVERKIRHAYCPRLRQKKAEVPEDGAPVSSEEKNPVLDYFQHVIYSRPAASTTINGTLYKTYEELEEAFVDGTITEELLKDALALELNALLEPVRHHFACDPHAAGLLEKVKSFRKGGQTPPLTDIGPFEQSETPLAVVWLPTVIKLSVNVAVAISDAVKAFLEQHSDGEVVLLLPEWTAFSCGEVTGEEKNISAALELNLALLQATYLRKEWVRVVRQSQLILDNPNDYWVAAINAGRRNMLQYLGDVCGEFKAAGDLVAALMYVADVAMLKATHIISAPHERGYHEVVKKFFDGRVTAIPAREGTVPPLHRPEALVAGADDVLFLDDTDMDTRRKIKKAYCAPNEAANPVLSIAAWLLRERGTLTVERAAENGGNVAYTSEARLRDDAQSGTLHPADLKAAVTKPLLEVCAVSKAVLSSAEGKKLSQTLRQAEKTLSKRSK
# [8] = target: T4, Tyrosyl-tRNA synthetase, putative (Trypanosoma cruzi (strain CL Brener)); assay: Trypanosoma cruzi tyrosyl tRNA synthetase (TcYRS) SOP; format: functional; settings: 30 µM
# [9] = target: Chromo domain-containing protein 1 (Saccharomyces cerevisiae (strain ATCC 204508 / S288c) (Baker's yeast)) (UniProt P32657); assay: ScCHD-1 Enzyme Inhibition Assay; format: functional; settings: 30 µM; note: in the data most compounds retested in dose-response had high values
# Sequence of Chromo domain-containing protein 1 (Saccharomyces cerevisiae (strain ATCC 204508 / S288c) (Baker's yeast)) (P32657 whole entry, the tested form may be a part): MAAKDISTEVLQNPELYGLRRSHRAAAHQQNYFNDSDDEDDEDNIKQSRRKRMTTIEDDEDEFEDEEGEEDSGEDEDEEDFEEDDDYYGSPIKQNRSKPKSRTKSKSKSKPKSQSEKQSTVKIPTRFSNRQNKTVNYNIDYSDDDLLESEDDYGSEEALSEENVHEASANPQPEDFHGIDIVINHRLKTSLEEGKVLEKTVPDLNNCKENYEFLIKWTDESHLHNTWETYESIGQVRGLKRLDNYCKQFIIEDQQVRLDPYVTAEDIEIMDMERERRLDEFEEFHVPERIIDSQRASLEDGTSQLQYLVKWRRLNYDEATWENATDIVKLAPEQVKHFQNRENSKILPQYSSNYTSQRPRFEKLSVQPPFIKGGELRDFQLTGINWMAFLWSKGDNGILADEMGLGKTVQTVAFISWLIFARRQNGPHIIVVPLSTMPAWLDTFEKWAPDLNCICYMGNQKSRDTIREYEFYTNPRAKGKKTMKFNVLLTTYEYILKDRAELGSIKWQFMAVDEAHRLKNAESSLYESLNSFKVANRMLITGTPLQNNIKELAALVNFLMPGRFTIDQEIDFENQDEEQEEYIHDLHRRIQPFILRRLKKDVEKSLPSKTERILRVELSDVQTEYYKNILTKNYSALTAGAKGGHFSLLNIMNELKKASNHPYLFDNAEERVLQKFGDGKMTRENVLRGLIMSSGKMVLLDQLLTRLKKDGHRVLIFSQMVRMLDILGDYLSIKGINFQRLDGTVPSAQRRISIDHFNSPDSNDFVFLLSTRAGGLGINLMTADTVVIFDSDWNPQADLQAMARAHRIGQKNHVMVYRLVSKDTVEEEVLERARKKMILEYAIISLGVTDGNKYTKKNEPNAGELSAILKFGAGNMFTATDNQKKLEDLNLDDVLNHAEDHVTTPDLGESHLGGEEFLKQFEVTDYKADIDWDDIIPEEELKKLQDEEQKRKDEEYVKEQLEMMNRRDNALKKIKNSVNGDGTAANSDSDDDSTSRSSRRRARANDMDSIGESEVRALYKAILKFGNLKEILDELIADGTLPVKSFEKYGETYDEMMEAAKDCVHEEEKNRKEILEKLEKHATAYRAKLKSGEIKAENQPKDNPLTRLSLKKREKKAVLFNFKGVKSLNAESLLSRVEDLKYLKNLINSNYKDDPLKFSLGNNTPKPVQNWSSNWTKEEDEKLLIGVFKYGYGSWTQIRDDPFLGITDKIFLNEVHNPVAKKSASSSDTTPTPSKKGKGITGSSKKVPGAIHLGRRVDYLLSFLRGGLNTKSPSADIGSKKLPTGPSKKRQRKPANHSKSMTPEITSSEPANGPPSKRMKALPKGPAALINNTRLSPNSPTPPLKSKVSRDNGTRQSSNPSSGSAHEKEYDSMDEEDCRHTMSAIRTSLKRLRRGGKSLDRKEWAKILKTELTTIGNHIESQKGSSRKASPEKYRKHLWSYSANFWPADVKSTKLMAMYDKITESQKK
SMILES,Percent Effect [1],Percent Effect [2],Percent Effect [3],Percent Effect [4],Percent Effect (Trypanosoma cruzi),Percent Effect [5],Percent Effect [6],Percent Effect (Homo sapiens),Percent Effect [7],Percent Effect [8],Percent Effect [9]
Cn1ccc2ccnc(CC3CN(C(=O)C4CCC(F)(F)CC4)C3)c21,-2.7%,6.76%,5.92%,5.61%,-0.395%,-0.696%,9.05%,1.45%,6.45%,14.3%,-12.4%
O=C(C1=CCCC1)N1CCC[C@]2(C[C@@H](OCc3ccncc3)CO2)C1,1.57%,10.7%,4.23%,8.61%,-1.93%,-19.2%,7.69%,-6.85%,5.21%,22.5%,-9.61%
COc1ccc(-c2nc(CN3CCCC3Cn3cccn3)no2)cc1 (stereo unspecified),-6.58%,7.79%,-5.32%,11.9%,8.99%,-6.41%,9.12%,12.7%,5.83%,21.9%,-11.9%
CCS(=O)(=O)c1ccccc1N1CCC(NC(C)=O)CC1,-2.22%,21.6%,-1.79%,2.67%,-5.11%,-4.25%,-19.4%,11.3%,6.93%,13.4%,0.794%
CNC(=O)[C@H]1C[C@@H]2CN(S(=O)(=O)c3ccccc3)C[C@@H]2N1C,-2.19%,-5.2%,3.6%,3.49%,-0.492%,-13.8%,1.83%,6.5%,2.15%,-1.24%,2.52%
C[C@H]1C[C@H]2CN(C(=O)c3ccncn3)CC[C@H]2O1,-6.88%,2.7%,-0.849%,-1.39%,2.54%,2.08%,12.1%,-0.328%,6.93%,1.22%,-3.3%
Cc1cc(C)n(C2CN(CC(=O)NCC(C)(C)N3CCOCC3)C2)n1,-1.83%,8.86%,2.81%,2.3%,-1.13%,-0.645%,8.92%,20.1%,5.21%,15.2%,-7.96%
CC(C)Oc1cccc(C(=O)C2CCCN(C(=O)c3ncn[nH]3)C2)c1 (stereo unspecified),-0.804%,-2.7%,-3.49%,0.785%,7.92%,-1.91%,21.6%,3.35%,6.88%,12.2%,-3.93%
Cc1cc(C)c2cc(CNCc3ccccc3)c3nn(C)c(=O)n3c2c1,-8.18%,9.46%,-1.18%,8.69%,2.96%,-2.09%,10.3%,13.4%,4.3%,3.9%,-30.5%
Cc1cc(C)n(CC2CCCN2CCCS(=O)(=O)N(C)C)n1 (stereo unspecified),-1.98%,16.2%,-6.22%,14%,5.99%,11.9%,13.6%,8.21%,4.76%,19.5%,-4.54%
Cc1ccc(CN2CCC3(CC2)OC(C(=O)N(C)C)c2ccccc23)o1 (stereo unspecified),-0.000759%,4%,-1.87%,-0.475%,-10.2%,-8.63%,14.6%,2.54%,4.23%,0%,-8.66%
Cc1cc(N2CCC(c3nnc(CN(C)C)n3C3CC3)CC2)ccn1,-5.32%,-1.39%,34.9%,-1.61%,-4.37%,-0.883%,16.1%,-6.01%,1.05%,-5.13%,-4.13%
Fc1cccnc1OC[C@@]12CCO[C@@H]1CCN(CC1CCOCC1)C2,-3.83%,8.11%,-6.9%,22.7%,4.01%,-0.744%,14.3%,12.2%,6.45%,13.6%,-9.09%
Cc1nn(CCn2ccnc2-c2cc3n(n2)CCCNC3)c(C)c1Cl,-4.62%,21.3%,-6.15%,20.4%,5.75%,6.25%,16.9%,21.8%,7.1%,23.5%,-7.41%
O=C(c1ccc(Br)o1)N1CCCCC1Cn1cccn1 (stereo unspecified),-1.08%,2.7%,-1.88%,12.6%,0.279%,0.924%,15.3%,18.2%,0.99%,3.66%,0.762%
Cc1nn(C)c2cnn(CC(=O)NCCc3ccccc3)c12,-4.41%,6.67%,5.28%,4.15%,-2.16%,-12.5%,13.3%,1.66%,5.29%,17.9%,-8.21%
COC(=O)CCc1c(C)nc2cc(O)nn2c1C,-4.39%,20.8%,-48.9%,6.03%,1.31%,-3.92%,9.46%,6.61%,9.71%,21.9%,-9.77%
CCc1nc(C)c(C(=O)NCCNc2cnccn2)s1,-1.34%,21.1%,-0.0117%,-1.62%,1.77%,-1.44%,15.8%,4.13%,9.36%,25.9%,-8.55%
O=C1COC2(CCN(Cc3ccc(F)cc3)CC2)CN1,-4.15%,2.7%,2.05%,-2.96%,6.25%,-0.417%,10.2%,-6.9%,5.94%,15.8%,-6.08%
CCc1nnc2n1CCN(C(=O)c1cc3cc(F)ccc3[nH]1)C2,-3.51%,0%,21%,11.1%,4.68%,-1.78%,2.37%,-24.4%,7.77%,24.4%,-11.3%
CN1CCOC(CNCCc2ccccn2)C1 (stereo unspecified),-2.22%,20.2%,-8.39%,-6.71%,-3.31%,5.7%,5.32%,16.5%,8.37%,16.5%,-2.67%
